Measured values reported in article PMC11062922 (Nature Chemical Biology, 2023).
Read-outs that look alike come from different tables or passages of the source.

What was measured:
Design in all cases: species or system human, MV4-11 + K-562 + COLO205 + SK-N-BE2 + OVCAR-8
PIK3C3 = conditions: read-out: apparent Kd, compound concentrations: 100 nM and 1000 nM (sheet 'Samples'), n = 1
PIK3CD = conditions: read-out: apparent Kd, compound concentrations: 100 nM and 1000 nM (sheet 'Samples'), n = 1
PIM2 = conditions: read-out: apparent Kd, n = 1
PKN3 = conditions: read-out: apparent Kd, n = 1
TGFBR2 = conditions: read-out: apparent Kd; compound concentrations: 100 nM and 1000 nM (sheet 'Samples'), CATDS: 0.45581202141121302; n = 1
TESK2 = conditions: read-out: apparent Kd, compound concentrations: 100 nM and 1000 nM (sheet 'Samples'), n = 1
PKN2 = conditions: read-out: apparent Kd, n = 1
PIM3 = conditions: read-out: apparent Kd, compound concentrations: 100 nM and 1000 nM (sheet 'Samples'), n = 1
PRKD2 = conditions: read-out: apparent Kd; compound concentrations:100 nM and 1000 nM (sheet 'Samples'); n = 1
PRKD3 = conditions: read-out: apparent Kd; compound concentrations:100 nM and 1000 nM (sheet 'Samples'); n = 1
RIOK2 = conditions: read-out: apparent Kd; compound concentrations: 100 nM and 1000 nM (sheet 'Samples'), CATDS: 0.34769297632871299; n = 1
RIPK2 = conditions: read-out: apparent Kd, compound concentrations: 100 nM and 1000 nM (sheet 'Samples'), n = 1
SLK = conditions: read-out: apparent Kd; compound concentrations:100 nM and 1000 nM (sheet 'Samples'); n = 1
RPS6KB1 = conditions: read-out: apparent Kd; compound concentrations: 100 nM and 1000 nM (sheet 'Samples'), CATDS: 0.26812352090996999; n = 1
[1] = compound concentrations: 100 nM and 1000 nM (sheet 'Samples'), CATDS: 1
[2] = compound concentrations:100 nM and 1000 nM (sheet 'Samples')

Nc1ncc(-c2ccc3nccc(-c4ccncc4)c3c2)cc1S(=O)(=O)N1CCCCC1 [GSK1693850A]
potency estimated from few doses (PIK3C3; CATDS: 6.5868178094699706E-2): 1.12 µM
potency estimated from few doses (PIK3CD; CATDS: 0.491044301139066): 0.00469 µM
potency estimated from few doses (PIM2; compound concentrations: 100 nM and 1000 nM (sheet 'Samples'), CATDS: 5.9438014075045897E-2): 1.79 µM

Nc1c(C(=O)c2cccc(C(O)(CO)CO)c2)cnn1-c1ccc(F)cc1 [RO3201790-000]
potency estimated from few doses (PKN3; compound concentrations: 100 nM and 1000 nM (sheet 'Samples'), CATDS: 0.47947466272848499): 1.05 µM

COC(=O)C(NC(=O)NC1CCN(c2ccnc(Nc3ccc(F)cc3)n2)C1)c1ccccc1 (centres unmarked) [GSK1379712_KCGS]
potency estimated from few doses (TGFBR2): 1.4 µM

CSc1nn2c(=O)cc(N3CCOCC3)nc2n1Cc1cccc(Cl)c1Cl [GSK2347225A]
potency estimated from few doses (PIK3C3; CATDS: 0.39036921617708198): 0.041 µM

Cl.NC(=O)c1cccc(Nc2nccc(Nc3ccc(Oc4c(Cl)cccc4Cl)c(Cl)c3)n2)c1 [GW659009A]
potency estimated from few doses (PIK3CD; CATDS: 0.90760673272471903): 0.00983 µM

CC(C)c1ccc(O)cc1Nc1ccnc2ccc(C(F)(F)F)cc12 [GW482059X]
potency estimated from few doses (PIK3CD; CATDS: 0.57570605535332697): 0.139 µM

Cc1ccccc1Cn1ccn2c(=O)cc(N3CCOCC3)nc12 [GSK2269905A]
potency estimated from few doses (TESK2; CATDS: 0.33988229357461403): 1.41 µM

CCn1c(-c2ccncc2)nc2cnccc21 [SB-735216]
potency estimated from few doses (PIK3CD; CATDS: 0.88201100485399897): 0.172 µM
potency estimated from few doses (PKN2; compound concentrations: 100 nM and 1000 nM (sheet 'Samples'), CATDS: 0.34889068310517501): 2.4 µM

COc1cc(Nc2nccc(N3CCC(NC(=O)Nc4cc(C)ccc4C)C3)n2)cc(OC)c1OC (centres unmarked) [GSK1379762_KCGS]
potency estimated from few doses (PIM2; [1]): 1.94 µM

O=C1Nc2ccc(I)cc2C1=Cc1cc(Br)c(O)c(Br)c1 [GW305074X_KCGS]
potency estimated from few doses (PIM2; [2]): 2.09 µM

Cc1cc(-c2ccc3c(c2)CC[C@@H](N[C@@H](C)c2ccccc2)C3)cnc1N.Cc1cc(-c2ccc3c(c2)CC[C@@H](N[C@@H](C)c2ccccc2)C3)cnc1N.Cl.Cl [GW412617A]
potency estimated from few doses (PIM3; CATDS: 0.55054057410094004): 1.02 µM
potency estimated from few doses (TESK2; CATDS: 0.45795860987145298): 1.47 µM

CCSc1ccc(-c2nc3n(c2-c2ccncc2)CCC3)cc1.CCSc1ccc(-c2nc3n(c2-c2ccncc2)CCC3)cc1.Cl.Cl [SKF-106164-A2]
potency estimated from few doses (PIM3; CATDS: 1): 1.3 µM

CCn1c(-c2nonc2N)nc2ccccc21 [SB-693162]
potency estimated from few doses (PKN2; [2]): 0.157 µM
potency estimated from few doses (PKN3; [2]): 1.28 µM

Cc1cccc(-c2nc(Nc3ccc4c(cnn4C)c3)c3ccccc3n2)n1 [GW876731X]
potency estimated from few doses (PRKD2): 0.0267 µM
potency estimated from few doses (PRKD3): 0.0328 µM

Cc1nn(-c2ccccc2)c(O)c1C(=O)c1ccccc1 [RO1151080-000]
potency estimated from few doses (TESK2; CATDS: 1): 1.36 µM

COc1ccc2ncn(-c3cc(O[C@H](C)c4ccccc4C(F)(F)F)c(C(N)=O)s3)c2c1 [GSK317315A]
potency estimated from few doses (RIOK2): 1.94 µM

c1ccc(Oc2ccc(Nc3ccnc4ccc(-c5ccccn5)cc34)cc2)cc1 [GW407034X]
potency estimated from few doses (RIPK2; CATDS: 0.62079920866718596): 0.189 µM

CCn1c(-c2nonc2N)nc2c(N3CCCC3)nccc21 [SB-744941]
potency estimated from few doses (PKN3; [1]): 2.11 µM

CSc1ccc(NC2=C(c3ccccc3Cl)C(=O)NC2=O)cc1 [SB-342411]
potency estimated from few doses (SLK): 1.4 µM

Nc1nonc1-c1nc2cnccc2n1C1CC1 [SB-736302]
potency estimated from few doses (PKN2; compound concentrations: 100 nM and 1000 nM (sheet 'Samples'), CATDS: 0.42822259112974997): 0.348 µM
potency estimated from few doses (RPS6KB1): 0.794 µM

CNC(=O)c1cncc(/C=C/c2c(Cl)cccc2Cl)c1 [GW445014X]
potency estimated from few doses (RIPK2; CATDS: 1): 0.773 µM

CC1=C(C(=O)Nc2cc3cn[nH]c3cc2F)C(c2ccc(C(F)(F)F)cc2)CC(=O)N1 (centres unmarked) [GSK429286A]
potency estimated from few doses (PKN3; compound concentrations: 100 nM and 1000 nM (sheet 'Samples'), CATDS: 0.172679408369589): 1.7 µM
